Records with an inconclusive call do not appear. Where a call stands in place of a potency, no number is given. Active and inactive are the calls of the source. The call rests on the fitted dose curve; in most records, active means well fitted inhibition curve with a large enough effect; inconclusive means small, poorly fitted or top-dose-only effect; inactive means flat fitted curve, though single readings scatter.
biological target: Glutathione peroxidase 1 (Homo sapiens) (UniProt P07203); test: Primary qHTS Assay for Inhibitors of Recombinant Selenoprotein Glutathione Peroxidase 1 (GPX1) (AID 1845191); settings: recombinant GPX1, GR-coupled NADPH fluorescence, 15 min; series mostly up to 48.8 µM
Sequence (P07203 whole entry, looked up): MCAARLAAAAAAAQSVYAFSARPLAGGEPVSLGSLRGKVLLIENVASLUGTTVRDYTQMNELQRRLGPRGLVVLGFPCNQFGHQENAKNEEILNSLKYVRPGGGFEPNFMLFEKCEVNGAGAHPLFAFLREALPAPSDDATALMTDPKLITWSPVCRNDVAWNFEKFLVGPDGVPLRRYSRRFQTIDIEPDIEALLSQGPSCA
Outline: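 NADPH consumption tracked by fluorescence at 340/450 nm between t=0 and t=15 min, room temperature. Final mix: 10 nM GPX1, 100 nM glutathione reductase, 1 mM GSH, 0.5 mM NADPH, 0.5 mM cumene hydroperoxide, 0.01% BSA; 30 min compound–enzyme preincubation.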
Further: nearly all actives have a fitted effect of over 65% in size.

SMILES | Potency | outcome
C/C=C1\[C@H](O[C@@H]2O[C@H](CO)[C@@H](O)[C@H](O)[C@H]2O)OC=C(C(=O)OC)[C@H]1CC(=O)OC[C@H]1O[C@@H](OCCc2ccc(O)cc2)[C@H](O)[C@@H](O)[C@@H]1O | inactive | –
OC/C=C/c1ccc(O[C@@H]2O[C@H](CO)[C@@H](O)[C@H](O)[C@H]2O)cc1 | inactive | –
COC(=O)C1=CO[C@@H](O[C@@H]2O[C@H](CO)[C@@H](O)[C@H](O)[C@H]2O)[C@@H]2C(COC(C)=O)=C[C@H](O)[C@H]12 | inactive | –
C=CC(C)(O)CC/C=C(\C)C(=O)OC1C(O)C(CO)OC(OC(=O)C23CCC(C)(C)CC2C2=CCC4C5(C)CCC(OC6OC(COC7OCC(OC(C)=O)C(O)C7OC7OC(COC(C)=O)C(O)C(O)C7O)C(O)C(O)C6O)C(C)(C)C5CCC4(C)C2(C)C(O)C3O)C1OC1OCC(OC2OCC(O)C(OC3OCC(O)C(O)C3O)C2O)C(O)C1O (stereo not drawn) | – | inactive [at 9.52 µM]
COc1cc2c3c(cc4ccccc4c3c1O)NC2=O | inactive | –
COC(=O)CC1CC(c2ccc(O)cc2)=NO1 (stereo not drawn) | inactive | –
Cc1cc(C)c2c(N)c(C(=O)NCc3ccc(Cl)cc3)sc2n1 | inactive | –
C=C1C(=O)O[C@@H]2C/C(C)=C\C(=O)/C=C(\C)[C@@H](OC(=O)/C(C)=C\C)[C@H](O)[C@@H]12 | inactive | –
CCC(C)/C=C(C)/C=C/c1cc2c(cn1)C(=O)C(C)(OC(C)=O)C(O)=C2Cl (stereo not drawn) | inactive | –
COc1ccc(C2COc3cc(O)ccc3C2)c(O)c1 (stereo not drawn) | inactive | –

biological target: Phospholipid hydroperoxide glutathione peroxidase GPX4 (Homo sapiens) (UniProt P36969); test: Primary qHTS Assay for Inhibitors of Recombinant Selenoprotein Glutathione Peroxidase 4 (GPX4) (AID 1845192); settings: recombinant GPX4, GR-coupled NADPH fluorescence, 15 min; series mostly up to 50 µM
Sequence (P36969 whole entry, looked up): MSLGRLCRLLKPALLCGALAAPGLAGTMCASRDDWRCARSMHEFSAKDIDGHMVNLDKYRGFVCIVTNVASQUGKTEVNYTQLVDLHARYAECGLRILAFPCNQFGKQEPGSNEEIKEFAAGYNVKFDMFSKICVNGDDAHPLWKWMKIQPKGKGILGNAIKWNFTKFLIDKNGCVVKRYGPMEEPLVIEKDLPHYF
Outline: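 NADPH consumption followed by fluorescence at 340/450 nm, t=0 and after 15 min at room temperature. Reaction started with cumene hydroperoxide (0.5 mM final) after 30 min compound–GPX4 preincubation; final 200 nM GPX4, 100 nM GR, 1 mM GSH, 0.5 mM NADPH.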

SMILES | Potency | outcome
CC(c1ncncc1F)C(O)(Cn1cncn1)c1ccc(F)cc1F (stereo not drawn) | inactive | –
CNC(C)C(=O)NC(C(=O)N1CCCC1c1nc(C(=O)c2ccc(F)cc2)cs1)C1CCCCC1 (stereo not drawn) | inactive | –
C/C=C1\[C@H](O[C@@H]2O[C@H](CO)[C@@H](O)[C@H](O)[C@H]2O)OC=C(C(=O)OC)[C@H]1CC(=O)OC[C@H]1O[C@@H](OCCc2ccc(O)cc2)[C@H](O)[C@@H](O)[C@@H]1O | inactive | –
OC/C=C/c1ccc(O[C@@H]2O[C@H](CO)[C@@H](O)[C@H](O)[C@H]2O)cc1 | inactive | –
Cn1nc(C(C)(C)C)cc1C(=O)NC(Cc1cccc(Cl)c1)C(=O)NCC#N (stereo not drawn) | inactive | –
CS(=O)(=O)NCC1CCC(Nc2nc3c(s2)CCSc2ccccc2-3)CC1 (stereo not drawn) | inactive | –
CC(=O)OC[C@@]12C(=O)C[C@@H](C)[C@]3(C[C@@H](c4ccoc4)O[C@H]3OC(C)=O)[C@H]1CCC[C@]21CO1 | inactive | –
COC(=O)C1=CO[C@@H](O[C@@H]2O[C@H](CO)[C@@H](O)[C@H](O)[C@H]2O)[C@@H]2C(COC(C)=O)=C[C@H](O)[C@H]12 | inactive | –
C=CC(C)(O)CC/C=C(\C)C(=O)OC1C(O)C(CO)OC(OC(=O)C23CCC(C)(C)CC2C2=CCC4C5(C)CCC(OC6OC(COC7OCC(OC(C)=O)C(O)C7OC7OC(COC(C)=O)C(O)C(O)C7O)C(O)C(O)C6O)C(C)(C)C5CCC4(C)C2(C)C(O)C3O)C1OC1OCC(OC2OCC(O)C(OC3OCC(O)C(O)C3O)C2O)C(O)C1O (stereo not drawn) | – | inactive [at 9.73 µM]
NC(=O)C(CCC(F)(F)F)N(Cc1ccc(-c2ncon2)cc1F)S(=O)(=O)c1ccc(Cl)cc1 (stereo not drawn) | inactive | –
CC[C@H]1OC(=O)[C@](C)(F)C(=O)[C@H](C)[C@@H](O[C@@H]2O[C@H](C)C[C@H](N(C)C)[C@H]2O)[C@](C)(OC)C[C@@H](C)C(=O)[C@@H](C)[C@H]2N(CCCCn3cc(-c4cccc(N)c4)nn3)C(=O)O[C@]12C | inactive | –
COC(=O)CC1CC(c2ccc(O)cc2)=NO1 (stereo not drawn) | inactive | –
COc1nc2sc(C(=O)NC3CC3)c(N)c2c(C)c1Cl | inactive | –
CC1(c2nc3c(C(N)=O)cccc3[nH]2)CCCN1 (stereo not drawn) | inactive | –
COC(=O)N[C@H](C(=O)N1[C@@H]2CC[C@@H](C2)[C@H]1c1nc2ccc(-c3ccc4c(c3)C(F)(F)c3cc(-c5cnc([C@@H]6CCC7(CC7)N6C(=O)[C@@H](NC(=O)OC)C(C)C)[nH]5)ccc3-4)cc2[nH]1)C(C)C | inactive | –
CC1(C)CC[C@]2(C(=O)O)CC[C@]3(C)C(=CCC4[C@@]5(C)C[C@@H](O)[C@H](O)C(C)(C)C5CC[C@]43C)C2C1 (stereo partly drawn) | inactive | –
CC1=C(/C=C/C(C)=C\C=C\C(C)=C/C(=O)O)C(C)(C)CCC1 | inactive | –
CC(=O)N1CCN(Cc2ccc([C@H](C)Nc3nccc(N4C(=O)OC[C@@H]4C(C)C)n3)cc2)CC1 | inactive | –
